Assay outcomes as filed in PubChem BioAssay.
An excerpt weighted towards active compounds, which were near 3.5% of everything screened.
Anthrax LF prot – blocks Bacillus anthracis lethal factor protease. AID 588501. P15917. inhibition, % at 10 µM. hit rate 0.12% among 360,000. multiplex microsphere protease cleavage assay, LF; further: plate controls were buffer without enzyme for full effect and enzyme alone for no effect
Target sequence (P15917 whole entry, looked up): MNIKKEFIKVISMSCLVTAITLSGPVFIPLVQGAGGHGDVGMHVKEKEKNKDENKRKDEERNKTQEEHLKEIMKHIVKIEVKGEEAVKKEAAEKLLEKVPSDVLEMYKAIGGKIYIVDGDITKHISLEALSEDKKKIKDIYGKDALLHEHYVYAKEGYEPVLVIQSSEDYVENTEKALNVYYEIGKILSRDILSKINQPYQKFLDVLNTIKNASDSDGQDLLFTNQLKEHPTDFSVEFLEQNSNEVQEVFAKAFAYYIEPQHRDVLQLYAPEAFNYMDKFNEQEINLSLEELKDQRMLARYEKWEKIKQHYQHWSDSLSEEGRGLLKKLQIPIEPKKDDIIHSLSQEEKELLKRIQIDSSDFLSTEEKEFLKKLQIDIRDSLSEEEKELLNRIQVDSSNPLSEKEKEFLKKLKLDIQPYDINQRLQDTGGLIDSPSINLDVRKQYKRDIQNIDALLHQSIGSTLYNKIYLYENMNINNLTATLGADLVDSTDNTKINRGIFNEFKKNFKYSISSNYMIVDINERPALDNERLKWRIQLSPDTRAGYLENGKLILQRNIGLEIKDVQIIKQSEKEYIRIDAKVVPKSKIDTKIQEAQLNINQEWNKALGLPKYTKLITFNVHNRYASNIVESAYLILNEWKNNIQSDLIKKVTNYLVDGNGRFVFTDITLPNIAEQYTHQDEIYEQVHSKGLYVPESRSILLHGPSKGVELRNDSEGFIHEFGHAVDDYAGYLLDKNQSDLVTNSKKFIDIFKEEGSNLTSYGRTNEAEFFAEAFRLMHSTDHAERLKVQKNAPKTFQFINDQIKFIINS
BoNT A protease – BoNT A light chain protease inhibition; multiplex microsphere protease substrate cleavage, flow cytometry; inhibition, % at 10 µM; hit rate 0.17% among 360,000; AID 588499; further: plate controls were buffer without enzyme for full effect and enzyme alone for no effect
BoNT F protease – inhibitors of Botulinum neurotoxin F light chain protease; AID 588497; hit rate 0.22% among 360,000; inhibition, % at 10 µM; Multiplex microsphere protease cleavage assay, flow cytometry; in the data active means inhibition above about 35%, passing the limit was not always enough; inconclusive means no clear call, values can overlap the other calls; further: plate controls were buffer without enzyme for full effect and enzyme alone for no effect
Bead autofluor – counter-screen for toxin protease inhibitors: compound fluorescence; compound autofluorescence counterscreen, microsphere flow cytometry; active compounds read high; fluorescence intensity (no concentration beside the values); hit rate 3.1% among 360,000; AID 624483; in the data active means fluorescence intensity above about 16000; inconclusive means no clear call, values can overlap the other calls
An asterisk follows results filed as active. Unless noted, no stated cut-off is given here; in the data, active means inhibition above about 30%; inconclusive means no clear call, values can overlap the other calls; inactive means below that.

How did Cc1nc(Nc2ccncc2)c2oc3ccccc3c2n1 do in these assays?
Anthrax LF prot: -0.3; BoNT A protease: 1.1; BoNT F protease: 11.0; Bead autofluor: 7268

How did Cc1cc(C)n2nc(C(=O)N3CCOCC3)nc2n1 do in these assays?
Anthrax LF prot: -4.3; BoNT A protease: -0.1; BoNT F protease: 6.4; Bead autofluor: 8807

What do the screens show for `CCOc1ccc(-c2noc(CCCC(N)=O)n2)cc1OC`?
Anthrax LF prot: -4.5; BoNT A protease: -0.6; BoNT F protease: -1.9; Bead autofluor: 22255*

How did CN(C)NC(=S)Nc1cccc(Cl)c1 do in these assays?
Anthrax LF prot: -1.2; BoNT A protease: inconclusive; BoNT F protease: inconclusive; Bead autofluor: inconclusive

What do the screens show for `CC(=O)Nc1cccc(/C(C)=N/NC(=O)c2ccc3c(c2)OCO3)c1`?
Anthrax LF prot: 3.1; BoNT A protease: -0.1; BoNT F protease: 2.0; Bead autofluor: 4785

Results for Cc1cc(C)c(N2C(=O)CC(Sc3ccccc3N)C2=O)c(C)c1 (stereo not given) ?
Anthrax LF prot: 2.6; BoNT A protease: -0.3; BoNT F protease: -3.4; Bead autofluor: 3938

What do the screens show for `CCOC(=O)COc1ccc(C(=O)NC2CCCCC2)cc1`?
Anthrax LF prot: 2.2; BoNT A protease: inconclusive; BoNT F protease: 5.3; Bead autofluor: 20056*

How did O=C(Nc1ccccc1C(=O)Nc1ccncc1)c1ccccc1 do in these assays?
Anthrax LF prot: 0.5; BoNT A protease: -0.1; BoNT F protease: 0.1; Bead autofluor: 5103

What do the screens show for `CC(C=NNc1ccc([N+](=O)[O-])cn1)=Cc1ccccc1`?
Anthrax LF prot: -5.8; BoNT A protease: -0.1; BoNT F protease: 1.1; Bead autofluor: 3853

Results for Cc1ccc(Oc2ccc(NS(=O)(=O)c3cccc(C(=O)O)c3)cc2)cc1 ?
Anthrax LF prot: -4.5; BoNT A protease: -1.0; BoNT F protease: -9.0; Bead autofluor: 3148

How did COc1ccc(-c2nc(C#N)c(N3CCc4ccccc4C3)o2)cc1OC do in these assays?
Anthrax LF prot: -7.1; BoNT A protease: -2.4; BoNT F protease: -5.0; Bead autofluor: 17078*

Results for Cc1cc(C)c(C(=O)/C=C/c2ccc(C(C)C)cc2)c(=O)[nH]1 ?
Anthrax LF prot: -1.3; BoNT A protease: 4.7; BoNT F protease: 5.3; Bead autofluor: 17863*

What do the screens show for `CC(C)(C)c1cc(=O)[nH]c(SCc2ccccc2Cl)n1`?
Anthrax LF prot: -1.4; BoNT A protease: -0.9; BoNT F protease: -5.1; Bead autofluor: 4141

How did Cc1ccccc1OCC(O)Cn1c(=N)n(Cc2ccccc2)c2ccccc21 (stereo not given) do in these assays?
Anthrax LF prot: -3.4; BoNT A protease: 0.1; BoNT F protease: -3.9; Bead autofluor: 4759

What do the screens show for `COCCn1nnnc1CN1CCC(NC(=O)c2ccc(Br)cc2)CC1`?
Anthrax LF prot: -3.1; BoNT A protease: 0.3; BoNT F protease: -2.0; Bead autofluor: 3728

Results for Cc1oc(-c2ccc(Cl)cc2)cc1-c1nn2c(-c3ccoc3C)nnc2s1 ?
Anthrax LF prot: -5.4; BoNT A protease: -2.3; BoNT F protease: 2.6; Bead autofluor: 23295*

Results for COc1ccc(-c2cc(C(=O)N3CCCCC3)no2)cc1OC ?
Anthrax LF prot: -0.4; BoNT A protease: -0.6; BoNT F protease: -1.4; Bead autofluor: 23544*

What do the screens show for `COc1nc(Nc2cccc(C)c2)nc(N2CCCCC2)n1`?
Anthrax LF prot: -11.0; BoNT A protease: 0.0; BoNT F protease: -3.9; Bead autofluor: 9006

How did Cc1onc(-c2ccccc2Cl)c1C(=O)Nc1ccc2c(c1)OCO2 do in these assays?
Anthrax LF prot: -1.5; BoNT A protease: -0.3; BoNT F protease: -6.0; Bead autofluor: inconclusive

How did COC(=O)c1c(NC(=O)C2CC=CCC2C(=O)O)sc(C)c1C (stereo not given) do in these assays?
Anthrax LF prot: 3.3; BoNT A protease: inconclusive; BoNT F protease: 0.8; Bead autofluor: 22701*

Results for COc1cccc(C(=O)Nc2ccc(NC(C)=O)cc2)c1 ?
Anthrax LF prot: -3.8; BoNT A protease: inconclusive; BoNT F protease: -0.8; Bead autofluor: 22073*

How did O=C(COc1ccccc1)NNc1c2ccccc2nc2ccccc12 do in these assays?
Anthrax LF prot: -3.8; BoNT A protease: 1.1; BoNT F protease: -12.5; Bead autofluor: 2670

What do the screens show for `O=C1c2cccc3c([N+](=O)[O-])ccc(c23)C(=O)N1c1ccc(Cl)cn1`?
Anthrax LF prot: 1.3; BoNT A protease: -0.5; BoNT F protease: -2.4; Bead autofluor: 20167*

How did O=C(c1cccn2c(=O)c3ccccc3nc12)N1CCC2(CC1)OCCO2 do in these assays?
Anthrax LF prot: -1.1; BoNT A protease: -0.6; BoNT F protease: -0.6; Bead autofluor: 22328*

How did CCOCCC(=O)Nc1cc(Cl)ccc1OC do in these assays?
Anthrax LF prot: -1.8; BoNT A protease: 0.8; BoNT F protease: 1.4; Bead autofluor: 22752*

How did O=C1Nc2ccccc2C12Nc1ccccc1-c1nc3ccccc3n12 (stereo not given) do in these assays?
Anthrax LF prot: 2.4; BoNT A protease: 0.8; BoNT F protease: 7.6; Bead autofluor: 4276

What do the screens show for `COc1ccc(Cl)cc1NC(=O)CCc1ccccc1`?
Anthrax LF prot: -2.2; BoNT A protease: -0.8; BoNT F protease: -11.4; Bead autofluor: 3100

How did COc1ccccc1N1CCN(C(=O)C2C3C=CC4(CN(Cc5ccccc5Cl)C(=O)C24)O3)CC1 (stereo not given) do in these assays?
Anthrax LF prot: -0.2; BoNT A protease: 0.2; BoNT F protease: -0.8; Bead autofluor: 20591*

How did O=C1C(=Cc2ccc(Br)o2)C(=O)c2ccccc21 do in these assays?
Anthrax LF prot: 5.7; BoNT A protease: 2.6; BoNT F protease: 34.5*; Bead autofluor: 7134

Results for CN(c1ccc(C(=O)NCCc2ccccc2)cc1)S(C)(=O)=O ?
Anthrax LF prot: -0.3; BoNT A protease: 1.8; BoNT F protease: 0.4; Bead autofluor: 20035*

What do the screens show for `CC1=C(C(=O)OCC2CCCO2)C(c2ccccc2)C2=C(CCCC2=O)N1` (stereo not given)?
Anthrax LF prot: 2.1; BoNT A protease: -0.3; BoNT F protease: -0.5; Bead autofluor: 4901

How did O/C(=C\c1nc2ccccc2nc1/C=C(\O)c1ccccc1)c1ccccc1 do in these assays?
Anthrax LF prot: 30.5*; BoNT A protease: 66.8*; BoNT F protease: 11.5; Bead autofluor: 4056

What do the screens show for `OC(COc1cccc2ccccc12)CN1CCN(c2ccc(Cl)cc2)CC1` (stereo not given)?
Anthrax LF prot: -3.1; BoNT A protease: 0.3; BoNT F protease: 35.2*; Bead autofluor: 3947

What do the screens show for `CNc1c([N+](=O)[O-])cnn1-c1ccc(C)cc1`?
Anthrax LF prot: -6.8; BoNT A protease: -0.8; BoNT F protease: -1.3; Bead autofluor: 23938*

What do the screens show for `Cn1cccc1Cc1nnc(SCC(=O)NCC2CCCO2)n1C` (stereo not given)?
Anthrax LF prot: 1.6; BoNT A protease: -0.4; BoNT F protease: -2.9; Bead autofluor: 2262

What do the screens show for `COc1ccccc1NC(=O)c1csc(-n2nc(C)cc2C(F)(F)F)n1`?
Anthrax LF prot: -1.8; BoNT A protease: inconclusive; BoNT F protease: 1.0; Bead autofluor: 21807*
